This is a sample that favours compounds with a hit; in the whole collection about 21% have one here.
Pf growth 96h – Primary qHTS for delayed death inhibitors of the malarial parasite plastid, 96 hour incubation; P. falciparum luciferase reporter growth, 96 h; 320,000 tested, 6.9% active; Potency, µM (series often up to 28.7 µM), for the others: at the top dose activity change, negative = inhibition, actives largely listed as inhibitors; active means well fitted inhibition curve with a large enough effect; inconclusive means small, poorly fitted or top-dose-only effect, or another doubt; inactive means no such curve, though single readings can be large or run the other way; further: potency means the concentration at half of the fitted maximal effect; on the % scale 0 is the no-effect control and ±100 the full control effect
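P. falciparum expressing integrated firefly luciferase grown in erythrocytes (2% hematocrit, 0.05% parasitemia final) with compounds for 96 hours at 37 C, 5% CO2. Growth inhibition read as loss of luminescence after adding luciferase detection reagent.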
NS1 function inh – qHTS Assay for Inhibitors of Influenza NS1 Protein Function. Potency, µM (series often up to 46.1 µM), without a hit: top-dose activity, positive = more growth. 270,000 tested, 0.4% active; further: potency means the concentration at half of the fitted maximal effect; actives are rising curves; nearly all actives have a fitted effect of over 50% in size
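A cell-based growth assay was used: compounds that relieve NS1-induced slow growth of budding yeast raise OD600. Assay medium was yeast nitrogen base with ammonium sulphate and -URA supplement, pH 6.0, with 2% galactose.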
Pf growth 48h – Primary qHTS for delayed death inhibitors of the malarial parasite plastid, 48 hour incubation; AID 504832, 2011; Potency, µM (top dose mostly 28.7 µM), inactives show at the highest dose activity change, negative = inhibition, hits mostly inhibitors; P. falciparum luciferase growth in erythrocytes, 48 h; 310,000 tested, 5.9% active; active means well fitted inhibition curve with a large enough effect; inconclusive means small, poorly fitted or top-dose-only effect, or another doubt; inactive means no such curve, though single readings can be large or run the other way; further: potency means the concentration at half of the fitted maximal effect; on the % scale 0 is the no-effect control and ±100 the full control effect
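Firefly luciferase activity from engineered P. falciparum reports growth; inhibitors lower the luminescent signal. Cultures contained 2% hematocrit erythrocytes at 0.1% final parasitemia.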
Cycloheximide cs – Cycloheximide Counterscreen for Small Molecule Inhibitors of Shiga Toxin | cell reporter, cycloheximide protein synthesis inhibition counterscreen | max response, % | 300,000 tested, 12% active; in the data active means max response mostly above about 13%, no sharp cut-off; inactive means mostly below about 14%; further: read at 38.3 µM for the half of the compounds with a filed dose; 0% is about no effect
Shiga toxin inh – A qHTS for Small Molecule Inhibitors of Shiga Toxin; Vero cells, Shiga toxin protein synthesis inhibition reporter; AID 2315, 2010; 290,000 tested, 9.2% active; inhibition, % at 38.7 µM; in the data active means inhibition mostly above about 28%, no sharp cut-off; inactive means mostly below about 43%; further: 0% is about no effect
SARS PLP yeast – qHTS of Yeast-based Assay for SARS-CoV PLP. 330,000 tested, 0.19% active. Potency, µM (series often up to 32.9 µM), for inactives: at the highest dose activity, positive = growth rescue, most hits filed as activators. S. cerevisiae expressing SARS-CoV PLpro, growth rescue; further: potency means the concentration at half of the fitted maximal effect; 0% is about no effect; nearly all actives have a fitted effect of over 55% in size
Numbers without * were called inactive; i = inactive; ? = inconclusive; · = not tested or not shown. Unless noted, the call rests on the fitted dose curve.

SMILES	Pf growth 96h	NS1 function inh	Pf growth 48h	Cycloheximide cs	Shiga toxin inh	SARS PLP yeast
CC(=C\C(=O)O)/C(=C/c1ccc(C)o1)C(=O)O	?	11.4%	-4.6%	-1.2	1.6	1.5%
N/C(=N\OC(=O)c1ccc(Cl)cc1[N+](=O)[O-])c1ccccn1	-45.2%	-119.3%	-29.2%	48.5*	117.5*	-25.1%
O=C(Nc1cccc(NC(=O)c2sc3ccccc3c2Cl)c1)c1ccco1	?	-1.0%	31.6%	39.8*	68.7*	-0.7%
COc1ccc2nc(COC(=O)c3cccs3)c(C(C)=O)[n+]([O-])c2c1	96.2%	2.4%	20.3%	-1.7	11.3	0.2%
Cn1c(CCN2CCOCC2)nc2cc(NC(=O)COc3ccccc3)ccc21	4.4%	5.6%	-9.8%	-0.1	17.8	0.2%
N/C(=N\OC(=O)c1ccco1)c1ccccn1	?	-4.3%	107.6%	44.0*	94.6*	-2.1%
COC(=O)/C=c1/sc2n(c1=O)CCN=2	16.0%	-1.0%	-3.2%	-4.4	-6.6	-7.1%
COCCn1c(SCC(=O)NCC2CCCO2)nc2c(c1=O)SC(C)C2 (stereo not drawn)	?	1.8%	-7.0%	-0.8	-4.6	-2.8%
Cc1cc(C)cc(NC(=O)N2CCNC(=O)C2CC(=O)Nc2cc(Cl)ccc2Cl)c1 (stereo not drawn)	?	5.5%	44.1%	-4.8	9.9	5.7%
COc1ccc(CN2CCNC(=O)C2CC(=O)NCCc2nc(C)c3c(n2)CCC3)cc1C (stereo not drawn)	?	0.7%	0.0%	8.9	-4.7	-2.6%
COc1ccc(NC(=S)Nc2ncccc2C)c(OC)c1	?	-63.1%	18.9%	62.8*	68.1	6.2%
CC(C)N(Cc1ccccc1)C(=O)COC(=O)c1cnc(Cl)c(Cl)c1	·	·	·	·	·	-6.6%
O=C(/C(Cl)=C/Nc1ccc(Br)cn1)C(F)(F)F	32.9%	·	0.0%	16.0*	34.7	-0.3%
CCN(CC)c1ccc(C(=O)NN)cc1	1.0%	·	9.0%	2.2	-4.0	-2.5%
Clc1ccc(-c2nc3ccccc3nc2-c2ccccc2)cc1	1.8%	-16.7%	7.6%	-4.2	-7.1	-36.0%
Cc1ccn2cc(-c3cccc(NC(=O)c4ccccc4)c3)nc2c1	66.5%	-9.1%	31.7%	59.9*	44.0*	2.6%
O=C(CSc1nnc(C2CCCCC2)o1)Nc1ccccc1Cl	-7.0%	-32.3%	121.9%	15.2	71.2*	2.8%
CC(=O)Nc1ccc(/C(C)=N/Nc2nc(Nc3ccccc3)nc(N3CCOCC3)n2)cc1	26.4%	2.3%	2.08µM*	6.5	20.9	-1.0%
CC(C)CC(=O)Nc1ccc(C(=O)COC(=O)C2CC(=O)N(Cc3ccccc3)C2)cc1 (stereo not drawn)	-25.8%	·	12.5%	·	·	6.4%
COC(=O)c1ccccc1C(=O)N1CCOCCN(C(=O)c2ccccc2C(=O)OC)CCOCC1	23.4%	2.3%	9.3%	-4.2	-7.7	18.7%
CCOc1ccc(CNC(=O)C(=O)c2cn(CC(=O)N3CCOCC3)c3ccccc23)cc1OC	-25.2%	-12.7%	34.9%	10.1*	6.5	0.3%
COC(=O)c1cc(NC(=O)C2COc3ccccc3O2)cc(C(=O)OC)c1 (stereo not drawn)	·	-0.8%	?	-1.2	17.3	-6.0%
O=C(COc1ccccc1Cl)Nc1cccnc1	-11.5%	-2.8%	94.3%	39.6*	72.8*	-1.8%
O=C(Nc1ccccc1C(F)(F)F)c1cc(-c2cccc(O)c2)on1	10.4µM*	-2.1%	10.9%	20.2*	26.7	-6.3%
CC(=O)Nc1ccc(Nc2nc(C(F)(F)F)nc3c2nnn3Cc2ccccc2Cl)cc1	?	14.5%	0.0%	1.6	-9.5	17.7%
SMILES	Pf growth 96h	NS1 function inh	Pf growth 48h	Cycloheximide cs	Shiga toxin inh	SARS PLP yeast
COc1ccc(C(=O)NC2CC(C)(C)Cc3occc32)cc1 (stereo not drawn)	-22.3%	-4.7%	10.8%	12.6	8.0	11.0%
COc1cccc2sc(Nc3nnc(-c4ccc(F)cc4)o3)nc12	1.85µM*	-30.7%	11.7µM*	19.4*	38.8	-11.5%
Cc1sc(NC(=O)c2ccccc2)c(C(c2ccc(Cl)cc2)N2CCN(CCO)CC2)c1C (stereo not drawn)	8.28µM*	-11.9%	8.28µM*	3.1	17.6	1.5%
COc1ccc(C)cc1NC(=O)CCS(=O)(=O)c1cc2c(cc1Cl)NC(=O)CO2	44.7%	4.7%	?	-0.6	9.7	2.9%
CC1(C)CC(=O)C(CO)=C(c2cccc3ccccc23)C1=O	68.6%	·	18.8%	·	·	-25.3%
COCCCn1c(SCC(=O)NC2CCCCC2)nnc1-c1ccco1	2.33µM*	3.6%	10.4%	-4.0	1.2	-0.2%
CC(C)CSc1nsc(N)n1	·	1.5%	97.7%	31.3	49.6	-14.1%
S=C1NC[C@H](CC2CCCCC2)N1CCCCC1CCCCC1	?	-10.7%	?	-4.5	-1.6	-1.3%
O=C(Nc1cccnc1Cl)c1cc(-c2cccc(O)c2)on1	-3.0%	4.9%	43.8%	16.1*	70.4*	-2.1%
C=CCNC(=O)c1ccc(CN2CCC(Cc3ccccc3)CC2)cc1	-15.3%	1.3%	10.4µM*	1.2	-11.7	-3.5%
O=C(Nc1cccc(-c2cn3ccccc3n2)c1)c1cc2ccccc2oc1=O	0.0%	12.3%	-11.6%	59.3*	71.4*	-5.1%
O=C(NCCCCc1ccccc1)C12CN(Cc3ccccc3)CC1C(c1cccc([N+](=O)[O-])c1)=NO2 (stereo not drawn)	?	?	4.65µM*	8.5	0.9	?
COC(/C=C/Nc1ccc(OC)cc1)=C(C#N)C#N	174.5%	3.7%	?	-2.1	18.1	-6.4%
CN1C(=S)SC(/[N+]([O-])=C\c2ccccc2)C1(C)C (stereo not drawn)	23.1%	7.8%	-16.1%	3.8	-8.6	-1.7%
O=C(Nc1ccc(F)cc1)C(=O)C1C(=O)Nc2ccccc21 (stereo not drawn)	32.9%	-4.5%	21.4%	14.0	55.2*	-0.8%
COc1cc2c(cc1OC)CN(C(=O)CN1CCN(S(=O)(=O)c3ccc(C)c(C)c3)CC1)CC2	13.1µM*	-9.5%	?	-11.3	12.7	-3.4%
COc1ccc(N/C=C/C(=O)C(C)(C)C)cc1	?	3.6%	15.5%	31.3*	93.0*	-0.6%
O=C1OC(Nc2nc(-c3ccc(F)cc3)cs2)c2ccccc21 (stereo not drawn)	?	0.1%	?	7.0	16.2	-0.1%
Clc1ncnc2scc(-c3ccc(Br)cc3)c12	0.329µM*	-3.6%	0.828µM*	1.7	-6.9	9.7%
O=C(Nc1ccc(Br)cc1F)c1ccncc1	·	-6.6%	107.8%	25.1*	56.1*	-15.2%
COc1ccc(OCCSc2nc(N)cc(N)n2)cc1	254.7%	9.0%	·	48.6*	100.6*	-11.5%
CNc1cnn(-c2ccc(C)cc2)c(=O)c1Cl	190.3%	1.1%	241.4%	40.0*	81.3*	?
O=C(OCC(=O)N1CCN(C(=O)c2ccco2)CC1)c1ccccc1C(=O)c1ccccc1	?	-0.9%	-20.4%	-0.7	-1.9	0.0%
COCCn1c(=S)[nH]c2cc(C(=O)N3CCN(c4ccc(F)cc4)CC3)ccc2c1=O	1.0%	-40.7%	-11.0%	-3.2	-18.6	5.2%

From PubChem BioAssay
